This passage reports binding signal results from article PMC7819943, “Rice protein-binding microarrays: a tool to detect cis-acting elements near promoter regions in rice”.

Over roughly 68,000 sequences, “fluorescence intensity (a.u.)” has its median near 9,100; the highest 2% begin near 16,000. The sample holds the highest values, similar sequences and a random draw of the others, so the mix is not that of the screen.

Chain of OsWRKY34 (Q0JBA9 entry or part of it): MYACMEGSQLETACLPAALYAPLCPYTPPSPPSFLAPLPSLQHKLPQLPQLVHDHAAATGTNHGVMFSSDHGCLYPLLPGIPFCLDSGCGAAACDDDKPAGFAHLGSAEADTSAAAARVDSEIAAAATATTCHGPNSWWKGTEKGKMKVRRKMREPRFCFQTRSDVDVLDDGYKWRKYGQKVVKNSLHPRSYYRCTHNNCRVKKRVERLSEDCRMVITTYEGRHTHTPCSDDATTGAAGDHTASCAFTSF

In the assay the target is OsWRKY34 (Oryza sativa, UniProt Q0JBA9 1-250). The experiment in a line: protein-binding microarray (RPBM); PBS, 2% BSA, 51.3 ng/ul salmon testes DNA, 50 uM zinc acetate, 200 nM TF, 25 C, 1 h; high values mean tight binding. The following applies: protein: recombinant; tags: N-terminal polyhistidine and DsRed monomer fusion (pET32a); label: CyDye5-dUTP incorporated in the synthesized complementary strand; 3' TTTTT single-stranded linker to array surface; dsDNA, one strand shown. Put shortly:
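Binding signal is reported as fluorescence intensity per feature (arbitrary units) from an Axon 4000B scanner. Incubation used 200 nM of each Ni–NTA-purified, N-terminally polyhistidine- and DsRed-fused transcription factor from E. coli BL21-CodonPlus on a double-stranded custom Agilent array for 1 h at 25 °C, with 50 µM zinc acetate in the buffer, followed by washing.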
For “CTACGTGAGCTCGTTGCTGTGTCTCCTCTCTCTGCATCGCCGGAGTCACCTAGTGCAG”, the binding signal is 9690 fluorescence intensity (a.u.). Next, “CTCACAGTAAGCTTGTCCAACAGATCCATTCCTAACCTACCGGAGTCACCTAGTGCAG”: 8140 ± 110 fluorescence intensity (a.u.). In the case of “TCCACTTCCAACATCTACTATCTTTTCTCACGCTTTTTCCCGGAGTCACCTAGTGCAG”, the binding signal is 8630 fluorescence intensity (a.u.). Next, “CTCCTCAGCTAGTTGCTTGTCCCACACCACATCTTTCTTTCGGAGTCACCTAGTGCAG”: 12900 fluorescence intensity (a.u.); “GTCCAGTGGACCAACCGGGTCACGGTCTCACGTGCCAAAGCGGAGTCACCTAGTGCAG”: 8710 fluorescence intensity (a.u.). Then “AAAATCTGTCATCGTCGTATCATGCATGTCGAATGTTTTGCGGAGTCACCTAGTGCAG”, with 8380 fluorescence intensity (a.u.); and “AGCTATTTTACATGTTATTTTTTCATTGTTATCGTACTAACGGAGTCACCTAGTGCAG”, with 10500 fluorescence intensity (a.u.).

As for “CATCCCAAAATATTTGACGTCGTTGACTTTTTTAAAAGTGCGGAGTCACCTAGTGCAG”, the binding signal is 18000 fluorescence intensity (a.u.). As to “CACCATCCCAAAATATTTGACGCCGTTGACTTTTTTAAAACGGAGTCACCTAGTGCAG”, the binding signal was 14000 fluorescence intensity (a.u.). Then “TCCCTCCATCCCAAAATGTTATCTTTGACGTCGTTGACTTCGGAGTCACCTAGTGCAG”, with 10900 fluorescence intensity (a.u.); and “GAGAGTAAGGATCAGGAGGAGGTGGAGGAGGAGGAGGATGCGGAGTCACCTAGTGCAG”, with 8300 fluorescence intensity (a.u.); and “GCGGAGGTGGTGTGGGTGGGTGAGTGAGTGAGGAGTGATGCGGAGTCACCTAGTGCAG”, with 17400 fluorescence intensity (a.u.). Turning to “AGGGTAAGAGGAGGAGGAGGAGGGGTAGGCGAGGGAGATGCGGAGTCACCTAGTGCAG”, the binding signal was 8490 fluorescence intensity (a.u.).

With “GTAGGAGGAGGAGGAGGAGGTGGTGGTGGTGGTGGTGATGCGGAGTCACCTAGTGCAG”, the binding signal was 15100 fluorescence intensity (a.u.). Then “GGATGAGGAGGAGGGTGTGGAGGAGGAGGAGGAGGAGGTGCGGAGTCACCTAGTGCAG”, with 11500 fluorescence intensity (a.u.); and “CGGCCCAGGTGGGAGAGGAGGGGAGGGGAGGGGAGGGATGCGGAGTCACCTAGTGCAG”, with 19800 fluorescence intensity (a.u.); and “GTTGGAGTTGGAGGAGGTGGTGCCGTGGTGGGGATTGATGCGGAGTCACCTAGTGCAG”, with 10500 fluorescence intensity (a.u.). Next, “GGAGGTCAGGATTGTTGTGGTGGGGAATTGGAGGGAAATGCGGAGTCACCTAGTGCAG”: 19600 fluorescence intensity (a.u.); “GGGAGGGGCGGCCCAGCGGCAGCGGAGGGGAGGGAGGATGCGGAGTCACCTAGTGCAG”: 8640 fluorescence intensity (a.u.).

“GGGTCAGAGGGTAGGTTATTGTTGGGTAGGTGTGGAATTGCGGAGTCACCTAGTGCAG”: the binding signal was 9800 fluorescence intensity (a.u.).

Regarding “AGGTGGAGGTGGGGAGGATGCGGGAGAGGGAGGTGATGATCGGAGTCACCTAGTGCAG”, the binding signal is 14000 fluorescence intensity (a.u.). Consider “GGGTGTGTAAGGGTAGGTGGAGGGGTGGGTGATGCGAGATCGGAGTCACCTAGTGCAG”, for which the binding signal is 20400 fluorescence intensity (a.u.).

For the sequence “TTATAACATCTCTAGCTTCCTTTTCTAACCGTTTAACTTTCGGAGTCACCTAGTGCAG”, the binding signal was 8410 fluorescence intensity (a.u.). Then “TTGGTTGTGTGTGTGCCGCCGCGAGCCCGTGACGGCGCCCCGGAGTCACCTAGTGCAG”, with 9390 fluorescence intensity (a.u.).

Take “AATTTTTATATTGTTGACCTGCAGATCCTTATGTTGGACTCGGAGTCACCTAGTGCAG”: the binding signal was 8260 fluorescence intensity (a.u.). With “AACGTACCACTCCCGTGGGCCGGACCAACACTCCTTCCCACGGAGTCACCTAGTGCAG”, the binding signal was 9510 fluorescence intensity (a.u.). Then “TGCGTGTTGTGTGTGTGGGTGATCTTTGGCGCGCCTCGTCCGGAGTCACCTAGTGCAG”, with 8120 fluorescence intensity (a.u.); and “ATCCCCATTTTTTTCCCAAGTGGTACACTGAAATTTTTTTCGGAGTCACCTAGTGCAG”, with 8100 fluorescence intensity (a.u.); and “TTCCCCACCACCACCAACCCAGACCGGCCGCGGCCTATATCGGAGTCACCTAGTGCAG”, with 8270 fluorescence intensity (a.u.). With “TTTATAGATGGGGAAGGGGTGGCAACTAGAGACGCGACGGCGGAGTCACCTAGTGCAG”, the binding signal is 9070 fluorescence intensity (a.u.). Then “TTCTCCGTGTTAATATCACTTACGTCAAGGACCTATTTGTCGGAGTCACCTAGTGCAG”, with 8750 fluorescence intensity (a.u.). Take “CGATGTGATTTAGTGAAAAATTTTAGGGTGGGCTAAACAGCGGAGTCACCTAGTGCAG”: the binding signal was 11500 fluorescence intensity (a.u.). Next, “GTGAGGTGGGGTGGTGTGGCTTCTGCTGCTGCTGCTACTGCGGAGTCACCTAGTGCAG”: 15100 fluorescence intensity (a.u.).

In the case of “GGGGTGGGGTGGAGAGGGTGAAGCGGCGACGGTGACGATGCGGAGTCACCTAGTGCAG”, the binding signal is 9870 fluorescence intensity (a.u.). For “GACTGGGAGGATGAGGGGTGGGTGGGTGTGGCTGCTTCTGCGGAGTCACCTAGTGCAG”, the binding signal was 19100 fluorescence intensity (a.u.). Then “GTGTGGAGGTGGTGGGGAGTGTGAGGAGAGGGAGGGGATGCGGAGTCACCTAGTGCAG”, with 18000 fluorescence intensity (a.u.); and “CGGTGAGGGGTGGACTGGGAGTGCGTGGGTGGGTGTGATGCGGAGTCACCTAGTGCAG”, with 13400 fluorescence intensity (a.u.); and “GGCGTGTTGGTGTGCGTGGATTGGGTGGGTGAGGAGGATGCGGAGTCACCTAGTGCAG”, with 13000 fluorescence intensity (a.u.). Then “TGGAGGTGGGGAGGATGCGGGAGAGGGAGGTGATGATGGGCGGAGTCACCTAGTGCAG”, with 8790 fluorescence intensity (a.u.); and “TCGCTGTGAGTGGAGGAGGAGGAGGAAGGGGAGGAGGATGCGGAGTCACCTAGTGCAG”, with 8630 fluorescence intensity (a.u.); and “GTGAAGCGATCTGTATTGGTGGAGGGGAGGGGAGGGGATGCGGAGTCACCTAGTGCAG”, with 24000 fluorescence intensity (a.u.). Next, “TATTGTTTAGTTGGGAAAAAAATTTGGGGTTGGTTGTCACCGGAGTCACCTAGTGCAG”: 10400 fluorescence intensity (a.u.).
